Experimental data reported in PubChem BioAssay (NCI).
Values joined by “and” are separate entries in the source; they are usually repeats but may differ in a detail not shown here. Identical values can stand only once. This is part of a sample that, as a whole, favours compounds with a hit. Of some 79,000 tested, about 15% had one in any assay. Active and inactive are the calls of the source. Rule as the data show it: active = growth inhibition above about 70%; inactive = the rest.

Assays:
[1] = NCI Yeast Anticancer Drug Screen. Data for the rad50 strain (AID 155);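 also: 0% = growth of vehicle-only cultures of the same strain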; conditions: S. cerevisiae rad50 strain growth inhibition, stronger effect = higher value; at 50.0 µM unless noted
Method in brief: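 Cells are treated with compound, grown, and their growth is then scored against vehicle-only cultures of the same repair-deficient yeast strain.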

[2] = NCI Yeast Anticancer Drug Screen. Data for the mec2-1 strain (AID 157); conditions: S. cerevisiae mec2-1 strain, stronger effect = higher value; at 50.0 µM unless noted
Method in brief: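 Test agents were screened against the mec2-1 yeast strain, with defined DNA repair or cell cycle alteration. Growth was scored as inhibition against vehicle-only controls.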

[3] = NCI Yeast Anticancer Drug Screen. Data for the sgs1 mgt1 strain (AID 161);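 also: 0% = growth of cultures given vehicle only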; conditions: S. cerevisiae sgs1 mgt1 strain, stronger effect = higher value; at 50.0 µM unless noted
Method in brief: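 Inhibition of yeast growth, normalised to vehicle-treated controls, is reported for a strain bearing genetic alterations in DNA damage repair.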

[4] = NCI Yeast Anticancer Drug Screen. Data for the cln2 rad14 strain (AID 165);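 also: 0% = growth equal to vehicle treated cultures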; conditions: S. cerevisiae cln2 rad14 strain, stronger effect = higher value; at 50.0 µM unless noted
Method in brief: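 Growth of compound-exposed yeast (cln2 rad14 genotype) measured and expressed as inhibition relative to vehicle.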

[5] = NCI Yeast Anticancer Drug Screen. Data for the bub3 strain (AID 167); conditions: S. cerevisiae bub3 mutant strain, stronger effect = higher value; at 50.0 µM unless noted
Method in brief: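 Part of a panel of yeast mutants defective in DNA damage repair or cell cycle regulation. Each strain is grown with compound, and inhibition is calculated relative to solvent-treated cultures.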

[6] = NCI Yeast Anticancer Drug Screen. Data for the mlh1 rad18 strain (AID 175); conditions: S. cerevisiae mlh1 rad18 strain growth inhibition, stronger effect = higher value; at 50.0 µM unless noted
Method in brief: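 In this whole-cell yeast screen, a strain with altered DNA damage repair is challenged with compound, and its growth is measured against matched vehicle-treated controls.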

Measured: growth inhibition

NC(CSS(=O)(=O)O)=NCCCOCc1ccccc1
inactive: [1] 15.4% | [2] 7% | [3] 12.3% | [4] 10% | [5] 18.6% | [6] -7.2%

CC(C)=CCCC(C)CCOc1cccc(C)c1 (stereo not drawn)
inactive: [1] 3.65% | [2] 8.3% | [3] -6.95% | [4] -37.5% | [5] 11.6% | [6] 1.2%

Cc1[nH]n(-c2ccc(Cl)cc2)c(=O)c1N=Nc1cccc(C(F)(F)F)c1
inactive: [1] 21.8% | [2] 2.05% | [3] 2.1% | [4] 7.45% | [5] -2.05% | [6] 2%

CC(=O)Nc1ccc2nc(SC(C)C)sc2c1
inactive: [1] 39.4% | [2] 7.7% | [3] 31.6% | [4] 17.4% | [5] 13.1% | [6] 19.9%

CCOC(=O)c1sc2c(c1OC(=O)c1ccc(OC)cc1)c(=O)n(-c1ccccc1)c(=S)n2-c1ccccc1
inactive: [1] 39.5% | [2] 9.65% | [3] 23.4% | [4] 17.5% | [5] 31% | [6] 38.4%

CC1CCCC(CC(=O)O)(CC(=O)O)C1 (stereo not drawn)
inactive: [1] -14.1% | [2] -33.6% | [3] -5.1% | [4] -29.3% | [5] -4.1% | [6] -21.4%

Nc1c(C(=O)O)ccc(O)c1O
inactive: [1] 28.9% | [2] 20.5% | [3] 32.2% | [4] 7.95% | [5] 0.95% | [6] 9.8%

CC12OC3(C)C4CC1C1(C)OC4(C)C3C(O)C21 (stereo not drawn)
inactive: [1] -0.8% | [2] 4.8% | [3] -3.7% | [4] -16.6% | [5] -6.5% | [6] 10.3%

COc1cc(C(=O)NNC(=O)c2ccc(Cl)c(Cl)c2)cc(OC)c1OC
inactive: [1] 24.4% | [2] 33.9% | [3] 20.5% | [4] 18.4% | [5] 33.3% | [6] 34.9%

COc1cc(C=O)c(Cl)cc1OC(C)=O
inactive: [1] 32.9% | [2] 21.9% | [3] 36.4% | [4] 32.8% | [5] -10.1% | [6] 27.9%

CCCCCCCCN(CCCCCCCC)CC(O)c1ccnc2c(Cl)cc(Cl)cc12 (stereo not drawn)
inactive: [1] 16.5% | [2] 15.2% | [3] 43.2% | [4] 5.7% | [5] 4.85% | [6] 33.3%

CCCCc1cc(C(=O)OC/C(C)=N/NC(N)=O)c2ccccc2n1
inactive: [1] -6.7% | [2] 25.8% | [3] 18.9% | [4] -27.6% | [5] 35.8% | [6] 9.45%

NC(=O)c1ncc(Cl)cc1Cl
inactive: [1] 21.1% | [2] 2.5% | [3] 14.3% | [4] 5.8% | [5] 0.55% | [6] 25.1%

O=C1CCCNC(=O)N1
inactive: [1] -11.2% | [2] 20.1% | [3] -19.3% | [4] 4.35% | [5] 1.95% | [6] -5.3%

O=C(O)CCCC1CCC(=O)CC1
inactive: [1] -0.4% | [2] -7.55% | [3] -8.1% | [4] -24.4% | [5] 0.5% | [6] 3.35%

CC(O)C(C(=O)O)N(CC1(O)OCC(O)C(O)C1O)N=O (stereo not drawn)
inactive: [1] -4.5% | [2] -13.9% | [3] 11.3% | [4] 1.2% | [5] -2.65% | [6] -7.45%

CC(=O)OCC(C)O (stereo not drawn)
inactive: [1] 28% | [2] -9.7% | [3] 14.3% | [4] -0.3% | [5] 1.2% | [6] 2%

CN(C)c1ccc(/C=C(\NC(=O)c2ccccc2)c2nc3ccccc3c(=O)o2)cc1
inactive: [1] 8.45% | [2] 10.3% | [3] 3.95% | [4] 11.5% | [5] -15.8% | [6] -9.3%

CC(=O)Nc1ccc(N(C)C)cc1
inactive: [1] 0.15% | [2] -3.4% | [3] 0.55% | [4] 10.2% | [5] 14.7% | [6] -7.85%

CCCCCN1C(=O)c2ccccc2C1=O
inactive: [1] 23.1% | [2] 10.5% | [3] 6.4% | [4] 5.15% | [5] 6.3% | [6] -0.55%

O=CNC1c2ccccc2CCc2ccccc21
inactive: [1] -1.15% | [2] -12.9% | [3] -11.4% | [4] -2.45% | [5] -22.6% | [6] -5.85%

N#CC1(OC2CCCCO2)Cc2ccccc2C1 (stereo not drawn)
inactive: [1] 16.8% | [2] 2.45% | [3] -13.3% | [4] -48.9% | [5] -5.45% | [6] -1.15%

Cc1ccc(O)c(Cl)c1C
inactive: [1] 6.4% | [2] -28.1% | [3] -6.7% | [4] 7.4% | [5] -26.3% | [6] 5.1%

[CH3][Sn]([CH3])([S]P(=S)(c1ccccc1)c1ccccc1)[S]P(=S)(c1ccccc1)c1ccccc1
inactive: [1] 25.1% | [2] 31.7% | [3] 18.7% | [4] -15.8% | [5] 19.1% | [6] 43.9%

Cc1nc2cccc3ccc4c5ccccc5cc1c4c32
inactive: [2] 15.2% | [3] -25% | [4] 0.9% | [5] 21.6% | [6] 49.3%
active: [1] 70%

CC1(C)OC(CI)C(COS(C)(=O)=O)O1 (stereo not drawn)
inactive: [1] 3.7% | [2] 3.2% | [3] 3.7% | [4] -25.2% | [5] -11.3% | [6] -2.25%

CCN(CCOC)C(C)=O
inactive: [1] 2.15% | [2] 2.25% | [3] 17.6% | [4] -1.75% | [5] -0.45% | [6] -3.05%

CN(C)CCS(=O)(=O)c1ccc(Cl)cc1
inactive: [1] 38.9% | [2] 14.6% | [3] 14.4% | [4] 16.5% | [5] 9.85% | [6] 20.6%

Cn1c(=O)[nH]c2ccc(Cl)cc2c1=O
inactive: [1] 2.75% | [2] -5.85% | [3] -3.25% | [4] -67.8% | [5] 8.15% | [6] 5.85%

O=C(NCCCCCSC(=O)c1ccccc1)c1ccccc1
inactive: [1] -0.35% | [2] 4.6% | [3] 7.95% | [4] 13.8% | [5] 15.7% | [6] -4%

COC(=O)C(C)(C)C(C)=O
inactive: [1] -40% | [2] -47.1% | [3] -37.5% | [4] 7.5% | [5] -26.9% | [6] -30.4%

O=[N+]([O-])c1ccc(S/N=C\c2ccccc2)c([N+](=O)[O-])c1
inactive: [1] -9.95% | [2] 13.7% | [3] 0.25% | [4] 14.6% | [5] 7.2% | [6] 8.55%

CC(=O)NC1C(OCc2ccccc2)OC(CO)C(O)C1OCC(=O)NC(C)C(=O)NC(CCC(=O)NCCCCCNc1c2ccccc2nc2cccc([N+](=O)[O-])c12)C(N)=O (stereo not drawn)
active: [1] 78.8% | [2] 87.3% | [3] 79% | [4] 78.8% | [6] 89%
inactive: [5] 53.5%

CCOC(=O)c1ccc(NC2Oc3cc4c(cc3C(c3cc(OC)c(OC)c(OC)c3)C2C)OCO4)cc1 (stereo not drawn)
inactive: [1] -1.6% | [2] -15.5% | [3] -2.65% | [4] 11.4% | [5] -9.8% | [6] -9.55%

CCOc1cccc(C=N)c1O
inactive: [1] 35.8% | [2] -0.55% | [3] 51.9% | [4] 36.4% | [5] -1.75% | [6] 46.5%

CCOC(=O)c1ccc(Cn2c(C)cc(=O)n(Cc3ccc(C(=O)OCC)cc3)c2=O)cc1
inactive: [1] 0.25% | [2] -14.1% | [3] -9.9% | [4] -27.6% | [5] 4.05% | [6] -7.7%

Cc1ccccc1Cc1nccc2c1[nH]c1ccccc12
inactive: [1] -3% and -0.7% | [2] -11.5% and -15.1% | [3] -9.05% | [4] -29.5% | [5] -8.45% | [6] -16.9% and 50.1%

CCCC(c1ccc(N(C)C)cc1)c1ccc(N(C)C)cc1
inactive: [1] -5% | [2] -22% | [3] -2.75% | [4] 16.6% | [5] 29.3% | [6] -30%
